Experimental data reported in PubChem BioAssay (NCI).
Compounds without any hit were thinned out: in the full panel of roughly 79,000, 15% have a hit. Unmarked numbers belong to inactive results. Calls of active or inactive are those of the source. Rule as the data show it: active = growth inhibition above about 70%; inactive = the rest. Where a SMILES comes first, the peptide text is derived from it. [ ]: non-standard residue; d: D form. ξ: configuration not given here. ξA = CC(N)C(=O)O

Tests used:
[1] = NCI Yeast Anticancer Drug Screen. Data for the rad50 strain (AID 155);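 also: 0% = growth of vehicle-only cultures of the same strain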; conditions: S. cerevisiae rad50 strain growth inhibition; at 50.0 µM; stronger effect = higher value
In short: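 Cells are treated with compound, grown, and their growth is then scored against vehicle-only cultures of the same repair-deficient yeast strain.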

[2] = NCI Yeast Anticancer Drug Screen. Data for the mec2-1 strain (AID 157); conditions: S. cerevisiae mec2-1 strain, at 50.0 µM, stronger effect = higher value
In short: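 Mutant yeast (mec2-1) grown with compound; growth inhibition relative to vehicle control reported.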

[3] = NCI Yeast Anticancer Drug Screen. Data for the sgs1 mgt1 strain (AID 161);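 also: 0% = growth of cultures given vehicle only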; conditions: S. cerevisiae sgs1 mgt1 strain, at 50.0 µM, stronger effect = higher value
In short: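 Percent growth inhibition was derived by comparing compound-exposed mutant yeast with vehicle-exposed cultures. The strain carries alterations in DNA damage repair.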

[4] = NCI Yeast Anticancer Drug Screen. Data for the cln2 rad14 strain (AID 165);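 also: 0% = growth equal to vehicle treated cultures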; conditions: S. cerevisiae cln2 rad14 strain, at 50.0 µM, stronger effect = higher value
In short: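 Readout is yeast growth inhibition versus vehicle-treated controls, using a strain with cln2 and rad14 alterations exposed to compound.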

[5] = NCI Yeast Anticancer Drug Screen. Data for the bub3 strain (AID 167); conditions: S. cerevisiae bub3 mutant strain, at 50.0 µM, stronger effect = higher value
In short: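 Part of a panel of yeast mutants defective in DNA damage repair or cell cycle regulation. Each strain is grown with compound, and inhibition is calculated relative to solvent-treated cultures.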

[6] = NCI Yeast Anticancer Drug Screen. Data for the mlh1 rad18 strain (AID 175); conditions: S. cerevisiae mlh1 rad18 strain growth inhibition; at 50.0 µM; stronger effect = higher value
In short: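 Genetically defined yeast (DNA repair-deficient) exposed to compounds; growth inhibition determined relative to vehicle.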

SMILES	growth inhibition [1]	growth inhibition [2]	growth inhibition [3]	growth inhibition [4]	growth inhibition [5]	growth inhibition [6]
Cc1c([N+](=O)[O-])cc(C(C)(C)C)c(OC(=O)C(Cl)(Cl)Cl)c1[N+](=O)[O-]	58.3%	72.5% (active)	73.9% (active)	78.8% (active)	88.9% (active)	72.8% (active)
NC(c1ccccc1)(c1ccccc1)c1ccccc1	20.1%	2.9%	43.9%	-9.8%	19.4%	11%
CC1(C(=O)O)CCC(C(=O)Nc2ccccc2)C1(C)C (configuration not stated)	-11.2%	-20.6%	5.05%	-0.35%	-13.1%	1.9%
CCCSC(=O)Nc1ccc(Cc2ccc(NC(=O)SCCC)cc2)cc1	2.05%	-17.3%	16.6%	21.8%	16.4%	14.5%
COc1cc2oc(=O)ccc2cc1CC=C(C)C	-16.1%	-26.2%	-4.1%	-6.35%	2.95%	-21.8%
[N-]=[N+]=NC1=NNC2(C(=O)N1)c1ccccc1-c1ccccc12	-6.35%	-17.5%	-22.9%	-5.75%	-30.1%	-18.6%
C[n+]1ccc2c(Br)cccc2c1	-1.8%	-14.9%	-6.45%	-12.7%	-1%	13.5%
CC(C)NCC(=O)CCCBr	-5.15%	0.85%	-3.8%	-23.1%	5.45%	10.8%
O=[N+]([O-])c1ccc(Cl)cc1N/N=C/c1ccnc2ccccc12	-53.4%	-56.1%	-28.6%	-15.1%	-17.4%	-54.9%
CSc1ccccc1C(C)(C)O	24.6%	-2.55%	3.35%	-29.8%	-1.4%	26.4%
O=C(CO)C(O)C(O)C(O)CO (configuration not stated)	1.65%	-9.75%	-7.45%	8.75%	19.9%	0.95%
CC(=O)OC1=CC(=O)N(C(=O)c2ccccc2)C1	-2.8%	-5.95%	-18.6%	-12.2%	3.2%	-6.55%
Cc1nc(-c2nc(C(=O)NCCC[S+](C)C)cs2)cs1	-11.5%	-7.85%	-5.4%	3.4%	-2.35%	-0.2%
O=C1OC(=O)C2C3C=CC(C3)C12 (configuration not stated)	17.2%	-5.35%	23.1%	-20.4%	-1.45%	21.4%
O=c1ccc2cc(Br)ccc2o1	6.65%	16.7%	16.6%	-16.4%	10.7%	4.35%
CC(C)C(=O)NCCc1ccccc1	0%	0.45%	-3.15%	-26.6%	-0.45%	2.95%
CC(=O)CC(=O)Nc1ccccc1C(C)C	12.9%	8.1%	16.1%	7.4%	-7.85%	-1.7%
COc1c2c(c3ccccc3c1O)C1C=CC2C1 (configuration not stated)	7.6%	7.6%	-37.7%	-5.25%	0.25%	-16.3%
Cc1cc(N(CCC#N)CCC#N)ccc1/C(N=Nc1ccccc1)=N\NC(=O)c1ccccc1	22.3%	16.6%	11.2%	-8.5%	-16.1%	31.8%
CC12CCCCC1C(C(C)(C)OC(=O)c1ccc([N+](=O)[O-])cc1)CC2 (configuration not stated)	15%	8.2%	17.4%	-8.85%	12.6%	21.1%
CC1OC2=N[C@@H]1C(=O)N[C@@H](C(C)C)C1=N[C@H](C(=O)N[C@@H](C(C)C)C3=N[C@H](C(=O)N[C@@H](C(C)C)C4=N[C@H](C(=O)N[C@H]2C(C)C)C(C)O4)C(C)O3)C(C)O1 (some centres not stated)	6.9%	3.55%	3.55%	19.1%	14.8%	9.55%

SMILES	growth inhibition [1]	growth inhibition [2]	growth inhibition [3]	growth inhibition [4]	growth inhibition [5]	growth inhibition [6]
COc1ccc(-c2cc(=O)c3c(O)cc(O)c(-c4cc(-c5cc(=O)c6c(O)cc(OC)cc6o5)ccc4OC)c3o2)cc1	39.1%	17.1%	5.55%	24.6%	27.3%	20%
Cc1ccccc1N(C)S(=O)(=O)c1ccccc1[N+](=O)[O-]	-12%	-41.5%	8.45%	-5.6%	20.2%	-10.2%
O=c1cc(-c2cccnc2)oc2ccc(Cl)cc12	59.8%	-2.8%	7.7%	-33.9%	11.2%	5.85%
CC(C)CCCC(C)C1CCC2C3C(=O)C=C4CC(OC(=O)CCC(C)C)CCC4(C)C3CCC12C (configuration not stated)	-0.05%	11.9%	25.3%	19.8%	-0.55%	0.25%
CCc1n[nH]c(=O)n1N1C(=O)CCC1=O	4.25%	18.4%	-11.7%	5.4%	-23.8%	23.2%
CC1(c2ccc(Cl)cc2)NC(=O)N(CC(N)=O)C1=O (configuration not stated)	3.6%	-0.1%	-10.8%	-11%	-7.8%	8.6%
NNC(=O)COc1ccc(Br)cc1Br	33.2%	4.25%	-5.15%	26.4%	3.8%	-1.25%
O=C(O)C(Cc1ccccc1)NC(c1ccc(Cl)cc1)P(=O)(O)O (configuration not stated)	14.3%	7.95%	-2.3%	12.8%	-4.8%	20.8%
O=S(=O)(O)CCCCO	4.4%	-29.9%	0.9%	22.2%	6.15%	10.2%
Cc1ccc(C)c(NC(=O)C(=O)C2C(=O)N(c3ccccc3)N=C2N)c1 (configuration not stated)	-38.5%	-29.4%	-1.25%	1.9%	-26.4%	-14%
O=[N+]([O-])c1ccc(N/N=C/CCCCO)c([N+](=O)[O-])c1	13.3%	-4.65%	-0.6%	-30.6%	9.85%	-5.8%
Cc1ccc(N=Cc2cc(Cl)cc(Cl)c2OC(=O)c2ccccc2)cc1C	81.8% (active)	91.7% (active)	91% (active)	90.2% (active)	96.5% (active)	93.3% (active)
CC(NC(=O)CNC(=O)CNC(=O)CNC(=O)CN)C(=O)O (configuration not stated) (H-GGGG[ξA]-OH)	-26.9%	-30.9%	-8.55%	-10.6%	-14.5%	-31.6%
Nc1cnc2ccccc2c1	10.2%	1.25%	-8.45%	-46.5%	11.8%	-4.1%
COc1cc(NS(=O)(=O)c2ccc(N)cc2)c2ncccc2c1	1.2%	22.8%	8.8%	-17.1%	4.5%	2.95%
CCCCCCCCCCCCCCCCNc1nc(=S)cc(C)[nH]1	-10.2%	-27.6%	-5.05%	-14.6%	-25%	-10.9%
CCN(CCNc1cc(OC)cc2cccnc12)c1ccccc1	59.9%	20.7%	48.4%	23.2%	47%	68.2%
FC(F)(F)c1nc(=S)c2cn[nH]c2[nH]1	4.35%	31.1%	8.45%	-12.2%	35.5%	-5.3%
Cc1cc(N)c2cc(N)ccc2n1	99.6% (active)	99.5% (active)	99.4% (active)	64.7%	99.2% (active)	98.2% (active)
COC(=O)CCNC(C(=O)O)C(C)(C)SCCC(=O)OC (configuration not stated)	-18.6%	-19.1%	-7.9%	24.5%	24.5%	-20.4%
N#CCc1c(Cl)ccc(Cl)c1Cl	37%	45.6%	44.6%	3.9%	58.8%	39.5%
